Experimental data published in PubChem BioAssay (NCI).
Compounds without any hit were thinned out: in the full panel of roughly 83,000, 20% have a hit.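 Treatment: one concentration, 48 hours, 96-well format. Scoring: percent growth, with anything below 10 considered active.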 Activity calls are given as the source filed them.

Legend:
Assay in all cases: NCI-60 one-dose screen, 48 h (100 = growth as untreated, 0 = no growth, -100 = all killed)
Conditions in all cases: 10 µM unless noted
[1] = test system: NCI-H23 lung
[2] = test system: NCI-H226 lung
[3] = test system: NCI-H322M lung
[4] = test system: HOP-62 NSCLC
[5] = test system: NCI-H460 lung
[6] = test system: HOP-92 NSCLC
[7] = test system: NCI-H522 lung
[8] = test system: A549/ATCC NSCLC
[9] = test system: 786-0 renal
[10] = test system: COLO 205 colon

Measured: growth

COc1ccc(-c2ccc(C)n2-c2ccc(-c3nc4ccccc4s3)cc2)cc1
inactive: [1] 81.4% | [2] 85.2% | [3] 98.2% | [4] 87.6% | [5] 88.8% | [6] 86.2% | [7] 89.4% | [8] 85.6% | [9] 100% | [10] 94%

COc1ccc(NC(=O)c2c(Nc3ccc(OC)cc3OC)n[nH]c2N)c(OC)c1
inactive: [1] 91.7% | [2] 89.9% | [3] 87.7% | [4] 94.3% | [5] 107% | [6] 74.1% | [7] 79.3% | [8] 96.8% | [9] 107% | [10] 100%

O=C(Nc1cccc(-n2cc(-c3ccncc3)c(-c3ccc(Cl)c(O)c3)n2)c1)Nc1cc(C(F)(F)F)cc(C(F)(F)F)c1
active: [1] -7.93% | [2] 1.17% | [3] 5.11% | [4] -86.1% | [5] -55.7% | [6] -45.8% | [7] -50.1% | [8] -32.4% | [9] -46.8% | [10] -97.3%

COc1ccc(/C=C2\Oc3cc(OCCCN4CCCC4)ccc3C2=O)c(OC)c1
inactive: [1] 87.9% | [2] 96.4% | [3] 94.6% | [4] 101% | [5] 23.5% | [6] 83.8% | [7] 75% | [8] 80.5% | [9] 89.4% | [10] 92.8%

COc1cc(/C=N\NC(=O)CN2CCN(c3cc4c(cc3F)c(=O)c(C(=O)N/N=C/c3cc(OC)c(OC)c(OC)c3)cn4C3CC3)CC2)cc(OC)c1OC
inactive: [3] 11.5% | [8] 73.4% | [9] 54.9%
active: [1] -36.4% | [2] -64.7% | [4] -11.8% | [5] -23.3% | [6] -39% | [7] 8.22% | [10] 7.48%

Fc1ccc(Nc2nc(NCCNc3ccnc4cc(Cl)ccc34)nc(N3CCOCC3)n2)cc1
inactive: [1] 93% | [2] 94.8% | [3] 73.7% | [4] 85% | [5] 34.9% | [7] 48.1% | [8] 55.7% | [9] 53.6%
active: [6] -5.61% | [10] -85.7%

N#C/C(=C1C=C/C(=N/O)C(Cl)=C/1)c1ccc(Cl)cc1
inactive: [1] 104% | [2] 71.5% | [3] 118% | [4] 45.7% | [5] 78.3% | [6] 70.5% | [7] 67.7% | [8] 88.8% | [9] 63.5% | [10] 99.8%

CC(C)(C)n1cc(-c2ccnc(NCCCNS(=O)(=O)c3ccc(Cl)cc3)c2)c(-c2cccc(O)c2)n1
active: [4] 9.75% | [5] -66.7% | [6] -2.33% | [7] -55.7% | [8] 9.33% | [9] -35.2% | [10] -86.8%
inactive: [1] 14% | [2] 14% | [3] 10.6%

CCN(CC)c1ccc(C(=N)c2ccc(N(CC)CC)cc2)cc1
active: [1] -52.9% | [2] -33.5% | [4] -82.7% | [5] -44.5% | [6] -30.6% | [7] -62.4% | [8] 6.12% | [9] -55.2% | [10] -96.6%
inactive: [3] 16.2%

N=C(N)c1ccc(-c2ccc(-c3ccc(-c4cccs4)s3)s2)cc1
inactive: [1] 98.8% | [2] 93.4% | [3] 43% | [4] 93.8% | [5] 21.7% | [6] 54.6% | [7] 100% | [8] 14% | [9] 89.9% | [10] 102%

O=[N+]([O-])c1cnc(Sc2ccncn2)s1
inactive: [1] 77% | [2] 110% | [3] 99.1% | [4] 92% | [5] 97.3% | [8] 95.9% | [9] 93.1%
active: [6] -64.9% | [7] -79.1% | [10] -77.4%

CCCOC(=O)n1cccc1
inactive: [1] 99% | [2] 104% | [3] 135% | [4] 94.3% | [5] 110% | [6] 97% | [7] 112% | [8] 96.8% | [9] 98.5% | [10] 107%

Cc1ccc(C(=O)NCCCNc2nccc(-n3ccc4cccnc43)n2)cc1
inactive: [1] 102% | [2] 93.4% | [3] 91.6% | [4] 104% | [5] 109% | [6] 96.4% | [7] 88% | [8] 93.4% | [9] 93.7% | [10] 103%

COc1ccc(Nc2[nH]n3c(=O)cc(-c4ccccc4)nc3c2C(=O)Nc2ccc(C)cc2)c(OC)c1
inactive: [1] 88.7% | [2] 87.4% | [3] 81.5% | [4] 80.3% | [5] 111% | [6] 68.9% | [7] 78.2% | [8] 88.7% | [9] 92.7% | [10] 98%

COc1ccc2[nH]c(C(=O)OCc3ccc4c(Cl)cc(Cl)c(O)c4n3)cc2c1
inactive: [3] 54.3% | [4] 28.2%
active: [1] -23.9% | [2] -59% | [5] -35.2% | [6] -78.6% | [7] -76.8% | [8] 5.45% | [9] -83.1% | [10] -75%

O=C(O)c1cn(C2CC2)c2cc(N3CCN(C(=O)/C=C/c4ccc(Cl)cc4)CC3)c(F)cc2c1=O
inactive: [1] 86.8% | [2] 91.5% | [3] 71.5% | [4] 80.8% | [5] 58.7% | [6] 57.4% | [7] 75.1% | [8] 77.4% | [9] 76.4% | [10] 98.9%

O=C(Nc1ccncc1)C(=O)c1cn(S(=O)(=O)c2ccc(Cl)cc2)c2ccccc12
active: [7] -2.79%
inactive: [1] 30.7% | [2] 78.3% | [3] 80.6% | [4] 31.4% | [5] 71.9% | [6] 32.8% | [8] 73.9% | [9] 34.9% | [10] 106%

CCN(CC)CCOc1ccc(Cl)c(C)c1
inactive: [1] 91.6% | [2] 104% | [3] 103% | [4] 104% | [5] 106% | [6] 85.7% | [7] 92.4% | [8] 96.5% | [9] 99.6% | [10] 103%

C=C[C@@H]1C[C@@H]2Cc3ccccc3N1O2
inactive: [1] 98.9% | [2] 109% | [3] 112% | [4] 96.6% | [5] 107% | [6] 126% | [7] 120% | [8] 96.3% | [9] 104% | [10] 116%

CCCCN(CCCC)C(=O)CC
inactive: [1] 102% | [2] 104% | [3] 117% | [4] 119% | [5] 108% | [6] 96.4% | [7] 114% | [8] 106% | [9] 102% | [10] 119%

COc1ccc(-c2nc(/C=C3/C(=O)Nc4ccc(F)cc43)c3ccccn23)cc1
inactive: [1] 97.8% | [2] 114% | [3] 126% | [4] 108% | [5] 94.8% | [6] 92.3% | [7] 104% | [8] 99.4% | [9] 98.8% | [10] 97.3%

CC(C)(C)n1cc(-c2ccnc(NCCNS(=O)(=O)c3ccc(C(F)(F)F)cc3)c2)c(-c2cccc(O)c2)n1
inactive: [1] 55.8% | [2] 67.2% | [3] 74.9% | [4] 71.5% | [5] 21.2% | [6] 35.4% | [7] 49% | [8] 41.1% | [9] 33.9%
active: [10] -33.8%

O=S(=O)(NCCNc1nccc(-c2c(-c3ccc(O)cc3)nc3sccn23)n1)c1cccc2ccccc12
inactive: [1] 98.1% | [2] 102% | [3] 98.1% | [4] 106% | [5] 106% | [6] 94.9% | [7] 91.5% | [8] 98.2% | [9] 96.6% | [10] 109%

Clc1ccc2c(NC3CCC(NC4CCCCC4)CC3)ccnc2c1 (stereo not given)
inactive: [1] 68.1% | [2] 79.7% | [3] 109% | [4] 61.6% | [5] 77.5% | [6] 51.5% | [7] 62.2% | [8] 65.6% | [9] 59.8%
active: [10] -71.5%

CC[N+](CC)=c1cc2oc3cc(N(C)C)ccc3nc-2cc1C
inactive: [2] 79% | [4] 18.3% | [5] 36.4% | [6] 63.9% | [8] 36.5% | [9] 70.4%
active: [1] 8.14% | [3] -28.4% | [7] -43.8% | [10] -9.82%
